Measured values from PubChem BioAssay (NCATS).
Records with an inconclusive call do not appear. Values without a mark were called inactive. Active and inactive are the calls of the source. Calls follow the shape of the dose curve; as a rule, active = well fitted cell-killing curve with a large enough effect; inconclusive = small, poorly fitted or top-dose-only effect, or effect the other way; inactive = flat fitted curve, though single readings scatter.

system: SKOV3; test: Primary qHTS to identify gynecologic anti-cancer compounds using libraries of approved drugs and bioactive compounds (AID 1345084); conditions: Gynecologic cancer cell panel viability, ATPlite luminescence, 48 h; series mostly up to 57.5 µM; activity change, negative = cytotoxicity: at the top concentration; also: nearly all actives have a fitted effect of over 55% in size
In short: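 Five-point cytotoxicity, 48 h drug exposure at 37 C, 5% CO2, on cells seeded 16 h beforehand. ATP content read by ATPlite luminescence.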
% is scaled to controls: 0 for no effect and ±100 for the full control effect; potency is read from the fitted curve at half-maximal effect.

Compound	activity change, negative = cytotoxicity	Potency
Nc1ccc(N)c([N+](=O)[O-])c1	-0.446% [at 116 µM]	–
COc1ccc(-c2c(C)c(C(=O)NN3CCCCC3)nn2-c2ccc(Cl)cc2Cl)cc1	-0.885%	–
O=C(CC1NCCC[C@H]1O)Cn1cnc2cc(Br)c(Cl)cc2c1=O (some centres not stated)	1.77%	–
C[C@@H](O[C@H]1OCCN(Cc2n[nH]nc2CN(C)C)[C@H]1c1ccc(F)cc1)c1cc(C(F)(F)F)cc(C(F)(F)F)c1	2.84%	–
CC[C@H](C)[C@H]1O[C@]2(CC[C@@H]1C)C[C@@H]1C[C@@H](C/C=C(\C)[C@@H](O[C@H]3C[C@H](OC)[C@@H](O[C@H]4C[C@H](OC)[C@@H](O)[C@H](C)O4)[C@H](C)O3)[C@@H](C)/C=C/C=C3\CO[C@@H]4[C@H](O)C(C)=C[C@@H](C(=O)O1)[C@]34O)O2	-7.53%	–
COc1cc2nc(-c3cc(F)ccc3O)nc(N[C@@H]3CNC[C@H]3C(C)(C)O)c2cc1OC	-8.03%	–
Cc1cc(CN)cc(C)c1NC(=O)c1ccc(-c2cc(Cl)ccc2Cl)o1	-1.62%	–
c1ccc(-c2cnc(Nc3ccc(OCCN4CCCC4)cc3)s2)cc1	–	35.5 µM (active)
C=C1C(=O)O[C@@H]2/C=C(/C)CC3C=C(C[C@H](OC(=O)/C(C)=C\C)[C@@H]12)C(=O)O3 (some centres not stated)	-21.7% [at 38.5 µM]	–
COc1ccc(-c2nc(-c3cc(C(F)(F)F)cc(C(F)(F)F)c3)n(Cc3ccc(C(N)=O)cc3)c2-c2ccc(OC)cc2)cc1	-11.8%	–
Fc1ccccc1CNCc1ccc(-c2ccnc3[nH]ccc23)cc1	-2.16%	–
CO[C@@H]1[C@@H](O[C@H]2O[C@@H](C)[C@H](O[C@@H]3C[C@](C)(O)[C@H](O)[C@@H](C)O3)[C@@H](N(C)C)[C@@H]2O)[C@@H](CC=O)C[C@@H](C)[C@@H](O[C@H]2CC[C@H](N(C)C)[C@H](C)O2)/C=C/C=C/C[C@@H](C)OC(=O)C[C@H]1O	20.8%	–
